Screens: PubChem, National Center for Advancing Translational Sciences (NCATS)
AmpC inh detg: inhibitors of E. coli AmpC beta-lactamase with detergent; P00811; AmpC hydrolysis of nitrocefin, absorbance 480 nm, 0.01% Triton; Potency, µM (titrated, usually from 114 µM), without a hit: top-dose activity change, negative = inhibition, usual class: inhibitors; 370,000 tested, 0.041% active;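 also: 0% = no-compound wells and -100% = no-enzyme wells; nearly all actives have a fitted effect of over 25% in size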
Target sequence (P00811 whole entry, looked up): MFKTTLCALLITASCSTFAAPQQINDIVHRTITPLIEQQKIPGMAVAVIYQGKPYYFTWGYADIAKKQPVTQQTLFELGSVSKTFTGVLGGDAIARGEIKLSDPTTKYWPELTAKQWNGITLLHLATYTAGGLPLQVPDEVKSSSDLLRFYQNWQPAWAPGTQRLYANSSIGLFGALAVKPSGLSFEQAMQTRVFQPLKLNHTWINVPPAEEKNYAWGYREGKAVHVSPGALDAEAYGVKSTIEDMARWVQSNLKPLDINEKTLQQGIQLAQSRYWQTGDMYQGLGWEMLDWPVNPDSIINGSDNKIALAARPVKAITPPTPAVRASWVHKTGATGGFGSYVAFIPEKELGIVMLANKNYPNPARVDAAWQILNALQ
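AmpC (5.3 nM in the dispensed reagent) in 20 mM phosphate pH 7.0 with 0.01% (detergent screen) or 0.0001% Triton X-100 was preincubated with compounds for 15 min at room temperature. Nitrocefin was then added from an 800 uM solution, and hydrolysis was followed at 480 nm.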
AmpC no deterg: AmpC beta-lactamase inhibition without detergent; P00811; AmpC nitrocefin hydrolysis, absorbance 480 nm, 0.0001% Triton; Potency, µM (doses to about 57.1 µM), without a hit: at the top dose activity change, negative = inhibition, usual class: inhibitors; 330,000 tested, 0.52% active;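 also: plate controls were no compound for no effect and no enzyme for full effect; nearly all actives have a fitted effect of over 20% in size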
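AmpC (5.3 nM in the dispensed reagent) in 20 mM phosphate pH 7.0 with 0.01% (detergent screen) or 0.0001% Triton X-100 was preincubated with compounds for 15 min at room temperature. Nitrocefin was then added from an 800 uM solution, and hydrolysis was followed at 480 nm.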
Sm TGR block: S. mansoni TGR enzyme inhibition | Q962Y6 | 360,000 tested, 3% active | purified TGR, DTNB reduction, TNB absorbance 405 nm | Potency, µM (titrated, usually from 114 µM), without a hit: at the highest dose activity change, negative = inhibition, actives largely listed as inhibitors; also: nearly all actives have a fitted effect of over 60% in size
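TGR 20 nM + NADPH 100 uM (dispensed conc.), cpd preinc 15 min RT; start with NADPH (500 uM addition) then DTNB (15 mM addition). Kinetic TNB absorbance, 405 nm filter. Four-parameter Hill fit across titration.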
Active calls of the source: *. In the library only some 3.3% were active in any assay of this set; here they are far more common. Calls follow the shape of the dose curve; as a rule, active = well fitted curve in the direction sought with a large enough effect; inconclusive = small, poorly fitted or top-dose-only effect, or another doubt; inactive = no such curve, though single readings can be large; an effect the other way counts as inactive or inconclusive. Unless noted, % is scaled to controls: 0 for no effect and ±100 for the full control effect; potency is read from the fitted curve at half-maximal effect.

How did CCOC(=O)/C=C/C(=O)Nc1ccc(S(=O)(=O)N(C)c2ccccc2)cc1 do in these assays?
AmpC inh detg: 5%; AmpC no deterg: -42%; Sm TGR block: 40µM*

Results for O=C(NC1CCCC1)c1ccc(CS(=O)Cc2ccc(Cl)cc2)o1 (configuration not stated) ?
AmpC inh detg: -5%; AmpC no deterg: 0%; Sm TGR block: inconclusive

What do the screens show for `Cc1nnc(SCC(=O)Nc2ccc(N(C)C)cc2)[nH]c1=O`?
AmpC inh detg: -5%; Sm TGR block: -3%

What do the screens show for `CCOc1ccccc1NC(=O)c1ccc(F)c(S(=O)(=O)NCc2ccc3c(c2)OCO3)c1`?
AmpC inh detg: 5%; Sm TGR block: 1%

What do the screens show for `O=C(NCc1cccnc1)C1c2ccccc2C(=O)N1Cc1ccccc1` (configuration not stated)?
AmpC inh detg: 1%; AmpC no deterg: -5%; Sm TGR block: -4%

What do the screens show for `CNC(=O)c1nnsc1S(=O)(=O)c1ccc(Cl)cc1`?
AmpC inh detg: inconclusive; AmpC no deterg: inconclusive; Sm TGR block: 0.28µM*

Results for Cc1ccc(C(=O)Nc2nc(-c3ccco3)c(-c3ccco3)s2)o1 ?
AmpC inh detg: -9%; AmpC no deterg: -59%; Sm TGR block: 4.5µM*

Results for CCc1nc(SCC(=O)c2ccc3c(c2)OCCO3)c2ccccc2n1 ?
AmpC inh detg: -2%; AmpC no deterg: 85%; Sm TGR block: -2%

How did O=C(CCNC(=O)c1ccc(Br)cc1)NCCCN1CCCC1=O do in these assays?
AmpC inh detg: 0%; AmpC no deterg: -4%; Sm TGR block: -1%

How did C=CCNC1=C(Cl)C(=O)c2ccccc2C1=O do in these assays?
AmpC inh detg: -6%; AmpC no deterg: -11%; Sm TGR block: 45µM*

How did CN(C)CCCN1C(=O)C(O)=C(C(=O)c2cc3ccccc3o2)C1c1ccccc1 (configuration not stated) do in these assays?
AmpC inh detg: -11%; AmpC no deterg: -7%; Sm TGR block: -29%

Results for Cc1cccc(NC(=S)NC(=O)C2CC2)c1 ?
AmpC inh detg: -12%; AmpC no deterg: 74%; Sm TGR block: 35µM*

Results for N#CCCn1cc(C(=O)Nc2ccccc2Br)c(-c2cccs2)n1 ?
AmpC inh detg: inconclusive; AmpC no deterg: 13%; Sm TGR block: 0%

Results for CN1CCN(S(=O)(=O)c2ccc(C(F)(F)F)cc2)C(c2ccccc2)C1 (configuration not stated) ?
AmpC inh detg: 7%; AmpC no deterg: 39%; Sm TGR block: 2%

What do the screens show for `Cc1cc(N2CCCC(C(=O)Nc3cccc4ccccc34)C2)n2ncnc2n1` (configuration not stated)?
AmpC inh detg: 7%; AmpC no deterg: 54%; Sm TGR block: 8%

What do the screens show for `Cc1ccc(NCCC(=O)c2ccc(Br)cc2)cc1`?
AmpC inh detg: -1%; AmpC no deterg: -21%; Sm TGR block: 7.1µM*

What do the screens show for `CC(C)(C)OC(=O)NCCc1nnc(S(=O)(=O)Cc2ccc(Cl)cc2Cl)o1`?
AmpC inh detg: inconclusive; AmpC no deterg: 0.32µM*; Sm TGR block: 0.89µM*

What do the screens show for `CC(C)N1CCN(Cc2nc3c(s2)CCCC3)CC1CCO` (configuration not stated)?
AmpC inh detg: 4%; AmpC no deterg: -13%

Results for CCOC(=O)C1=C(C)N(c2ccc(C)c(C)c2)C(=O)/C1=C\c1ccco1 ?
AmpC inh detg: -1%; AmpC no deterg: -25%; Sm TGR block: 0%

Results for COc1ccccc1-n1cnc2cc(C(=O)NCCCN3CCOCC3)ccc21 ?
AmpC inh detg: -8%; AmpC no deterg: -4%; Sm TGR block: -9%

Results for N#Cc1ccc(-c2ccc(OCC(=O)NCCCN3CCCC3=O)cc2)cc1 ?
AmpC inh detg: -5%; AmpC no deterg: -19%; Sm TGR block: -1%

What do the screens show for `NC(=O)c1cc2ccccc2o/c1=N/NC(=O)c1ccccc1`?
AmpC inh detg: -18%; AmpC no deterg: -18%; Sm TGR block: 31%

How did O=C1CC(N2CCN(Cc3ccccc3)CC2)C(=O)N1c1ccccc1 (configuration not stated) do in these assays?
AmpC inh detg: inconclusive; AmpC no deterg: -26%; Sm TGR block: inconclusive

What do the screens show for `O=C(O)CCC(=O)N1CCCC1`?
AmpC inh detg: 8%; AmpC no deterg: -7%; Sm TGR block: 20%

What do the screens show for `CC(=O)c1ccc(-n2c(CCC(=O)O)ccc2-c2ccc(Br)cc2)cc1`?
AmpC inh detg: -5%; AmpC no deterg: 79%; Sm TGR block: inconclusive

What do the screens show for `CCC(C)(C)n1nnnc1C(c1cc2ccc(OC)cc2[nH]c1=O)N1CCc2ccccc21` (configuration not stated)?
AmpC inh detg: 1%; AmpC no deterg: 41%; Sm TGR block: 35µM*

How did O=C(Nc1ccnn1C1CCN(Cc2c[nH]c3ccccc23)CC1)c1ccccc1 do in these assays?
AmpC inh detg: inconclusive; AmpC no deterg: 38%; Sm TGR block: -9%

How did Cc1ccc(CN(C)C(=O)c2ccc(S(=O)(=O)N3CCCCCC3)cc2)o1 do in these assays?
AmpC inh detg: -3%; AmpC no deterg: 38%; Sm TGR block: 50µM*

Results for O=C(CCl)N(C1CCCC1)C1CCS(=O)(=O)C1 (configuration not stated) ?
AmpC inh detg: inconclusive; AmpC no deterg: -4%; Sm TGR block: 16µM*

How did Cc1ccccc1CN1CCN(C(=O)CC(C)C)CC1 do in these assays?
AmpC inh detg: -15%; AmpC no deterg: -8%; Sm TGR block: 50µM*

What do the screens show for `COCCn1c(C)cc(O)c(C(c2ccc(F)cc2)N2CCN(c3ccccc3)CC2)c1=O` (configuration not stated)?
AmpC inh detg: 0%; Sm TGR block: 3.2µM*

How did O=C(NC1CCCCC1)C1COc2ccccc2O1 (configuration not stated) do in these assays?
AmpC inh detg: inconclusive; AmpC no deterg: -6%; Sm TGR block: 28µM*

How did Cn1nc(C(=O)OCC(=O)Nc2sccc2C(N)=O)c2ccccc2c1=O do in these assays?
AmpC inh detg: 7%; AmpC no deterg: -29%; Sm TGR block: -8%

How did CC1(C)S[C@@H]2[C@H](NC(=O)C(NC(=O)N3CCNC3=O)c3ccccc3)C(=O)N2[C@H]1C(=O)O (some centres not stated) do in these assays?
AmpC inh detg: -7%; AmpC no deterg: -12%; Sm TGR block: -17%

Results for COc1cc(CN2CCN(S(=O)(=O)c3ccccc3)CC2)cc(OC)c1O ?
AmpC inh detg: 18%; Sm TGR block: 4.5µM*

Results for Cc1ccnc(NC(=O)CCN2C(=O)c3ccccc3S2(=O)=O)n1 ?
AmpC inh detg: inconclusive; AmpC no deterg: -29%; Sm TGR block: -13%

What do the screens show for `O=C(C1=NN[C@@H]2C(=O)N(c3cccc(C(F)(F)F)c3)C(=O)[C@H]12)C(c1ccccc1)c1ccccc1`?
AmpC inh detg: -4%; AmpC no deterg: -40%; Sm TGR block: 2%

What do the screens show for `COCCCNC(=O)CS(=O)(=O)Cc1nc(-c2cccc(OC)c2)oc1C`?
AmpC inh detg: -15%; AmpC no deterg: 9%; Sm TGR block: inconclusive

What do the screens show for `CC(=O)N1N=C(c2ccco2)CC1c1cc2cc(C)ccc2nc1Cl` (configuration not stated)?
AmpC inh detg: -15%; AmpC no deterg: -14%; Sm TGR block: inconclusive

What do the screens show for `O=c1c(N2CCc3ccccc3C2)csc2ccc(Cl)cc12`?
AmpC inh detg: -5%; Sm TGR block: -7%

How did CCCCN(CCCC)CC(O)COc1ccccc1Br (configuration not stated) do in these assays?
AmpC inh detg: inconclusive; AmpC no deterg: 2%; Sm TGR block: -1%
